This note sets out measurements from PubChem BioAssay (NCI).

Values joined by “and” are separate entries in the source; they are usually repeats but may differ in a detail not shown here. Equal entries are not always repeated. The panel holds about 83,000 compounds, 20% with a hit somewhere; the sample as a whole holds those more often.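 Single-concentration screen, 48 h exposure, 96-well plates. Endpoint: percent growth. Below 10 = active.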 Unmarked numbers belong to inactive results. Active and inactive are the calls of the source.

The test relates to NCI-H23 lung. Kind of test: NCI-60 one-dose screen, 48 h (100 = growth as untreated, 0 = no growth, -100 = all killed). The note with it: 10 µM unless noted.
Take `CCCn1c(NC(=O)c2cccc(C(N)=O)c2)nc2ccc(CN3CCCCC3)cc21`: the growth was 89.8%.
The value for `Fc1ccc(Nc2nnc(-c3c[nH]c4ccccc34)o2)cc1` was 85.7%; that for `CC1=C(C(=O)OC(C)C)C(c2ccc(O)cc2)NC(=O)N1` (stereo not drawn) was 101%.
The value for `COc1ccc(NC(=O)Cn2c(/C=C/c3ccc([N+](=O)[O-])cc3)nc3ccccc3c2=O)cc1` was 34.9%.
The value for `O=C(c1ccc(O)cc1)C1[C@H](c2ccc(Cl)cc2)[C@@H](c2ccccc2)NC12C(=O)Nc1ccccc12` (stereo partly drawn) was -41.7% (active).
`O=c1ccc(Cn2c(C(F)(F)F)cc3c(Cl)ncnc32)c[nH]1`: the growth is 17.7%.
Take `O=C(CSc1nc2c(c(=O)[nH]1)CCCC2)Nc1ccccc1C(=O)O`: the growth is 99.9%.
For `COc1ccc2[nH]c(O)c(N=Nc3nc(-c4ccc(C#N)cc4)cs3)c2c1` the value was 55.9%; for `COc1ccc(-c2nc3ccc(-c4nnc(SCC(=O)Nc5ccc(/C(C)=N\O)cc5)o4)cc3[nH]2)cc1`, 42.6%; for `Cc1ccc(C2CC(c3ccc(NC(=O)Nc4ccccc4)cc3)=NN2c2ccc(S(C)(=O)=O)cc2)cc1` (stereo not drawn), -69.1% (active).
In the case of `CN1CCN(C(=O)Oc2cc3c(c4ccccc24)[C@H](CCl)CN3C(=O)c2cc3cc(OCCCN4CCC4)ccc3[nH]2)[C@H]2CSSC[C@H]21`, the growth was -65% (active).
On to `Cc1ccc(N=Nc2c(N)nn3c(-c4cc5ccccc5oc4=O)ccnc23)cc1`, for which the growth is 28%.
For `C[C@@H]1[C@H]2C[C@@H](C[C@H]1NCc1nc3ccccc3n1C1CCCCCC1)C2(C)C` the value was 33%; for `Cc1ccc(C(=O)Nc2cc(-n3ccnc3)cc(C(F)(F)F)c2)cc1-n1cc(-c2cnc3cccnn23)nn1`, 82%.
The value for `CCC(=O)c1c2c(c3ccc4c5ccccc5ccc4n13)C(=O)c1ccccc1C2=O` was 44.5%.
The value for `N#Cc1c(NC(=O)N2CCOCC2)n(-c2ccc(OC(F)(F)F)cc2)c2cc(F)ccc12` was 90.7%; that for `CC(=O)Nc1cccc(-n2c(COc3ccc(Br)cc3)nc3ccccc32)c1` was 94% and 107%.
For `COc1ccc(-c2cc(C(=O)OCc3ccc(Br)cc3)nn2-c2ccc(S(C)(=O)=O)cc2)cc1OC`, the growth was 93.6%.
Regarding `Cc1nc(N)ncc1-c1ccc2ncnc(N3CCc4cc(F)c(Cl)cc43)c2c1`, the growth is 84.3%.
Turning to `COc1ccc(C(=O)NNC(=O)CSc2nc3sc4c(c3c(=O)n2-c2ccc(Cl)cc2)CCCC4)cc1`, the growth is 63.2%.
For `Cn1cc(-c2cc3nc(-c4cn(C)c5ncccc45)cc(N)n3n2)c2cc(F)ccc21` the value was 21.2%; for `COc1ccc2[nH]c(=O)c(CSc3ccccc3Nc3nccc(-c4ccc(C(F)(F)F)cc4)n3)cc2c1`, 30.7%; for `N#CC1=C(c2cccs2)Nc2c(c(-c3ccccc3)nn2-c2ccccc2)C12C(=O)Nc1ccc(Br)cc12` (stereo not drawn), 2.18% (active).
On to `CCN1CCN(Cc2ccc(C(=O)Nc3cccc(Nc4ccc5c(OC)cccc5n4)c3)cc2C(F)(F)F)CC1`, for which the growth was -96.1% (active).
With `O=C(Nc1ccc(S(=O)(=O)N2CCCCC2)cc1)C(Cl)Cl`, the growth is 103%.
For `O=[N+]([O-])c1cccc(-c2nnc3c(/C=C/c4ccc(F)cc4)nc4ccccc4n23)c1` the value was 91.7%; for `COc1ccc(/C=C/C(=O)c2ccc(OC)c(S(N)(=O)=O)c2)c(C(F)(F)F)c1`, -78.3% (active).
For `COc1ccc2[nH]cc(-c3cc4nc(-c5cn(C)c6ncc(Br)cc56)cc(N)n4n3)c2c1` the value was -76.7% (active); for `N#CC1=C(c2cccs2)Nc2c(c(-c3ccccc3)nn2-c2ccccc2)C12C(=O)Nc1ccc(Cl)cc12` (stereo not drawn), 23.8%.
For `Oc1ccc(F)c(Nc2nc(SCCN3CCOCC3)nc3c2cnn3CC(Cl)c2ccc(Br)cc2)c1` (stereo not drawn) the value was 26.3%.
For `O=C(NNC(=S)NCCc1ccccc1)c1ccc(OCc2nc3ccc(Cl)cc3[nH]2)cc1`, the growth was 66.3%.
In the case of `COc1c(B(O)O)cc(F)cc1-c1nc2c(F)cc3[nH]ncc3c2c2c1CCCC2`, the growth is 5.45% (active).
The value for `C[C@H]1[C@@H](CC(=O)N[C@@H](Cc2coc3ccccc23)B(O)O)O[C@@H]2OC3(C)CC[C@H]4[C@H](C)CC[C@@H]1[C@@]24O3` was 18.6%.
On to `C#CCN(C)CCCOc1ccc(N(C)C(=O)c2cc(C(C)C)c(O)cc2O)cc1Cl`, for which the growth is 12.3%.
With `O=C(NN1C(=O)/C(=C/C=C/c2ccc([N+](=O)[O-])o2)SC1=S)c1ccc([N+](=O)[O-])cc1`, the growth was -88.4% (active).
As for `O=C(Nc1ccc(-c2ccc3c(c2)NC(=O)/C3=C\c2ccc[nH]2)cc1)Nc1ccc(Cl)c(Cl)c1`, the growth is 37.8%.
For `O=C1Nc2ccc(F)cc2/C1=C/C(=O)c1cc2ccccc2oc1=O`, the growth is 96.1%.
The value for `Cc1cnc2ccc(Oc3ccccc3-c3ccccc3)nn12` was 96.6%.
